Reference: PubChem BioAssay (EPA / NIEHS)
Inconclusive results are not listed. The source made the active and inactive calls. How the source made its calls: active means hit-call score of the fitted dose curve at least 0.9, where 1 is the maximum; inconclusive means response in the unintended direction; inactive means score below 0.9.

test: ATG_XTT_Cytotoxicity: Cytotoxicity Assessment in the Attagene TRANS-FACTORIAL HepG2 Assay (AID 2283584);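 on AC50: cells exposed to compound for 24 h before reading; active means loss of viability signal versus DMSO baseline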
In short: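 Cells: human HepG2, transiently transfected with MRTU reporter constructs. Exposure 24 h. Readout: XTT, cell number. Baseline/neg ctrl DMSO; loss-of-signal scored.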

Row | Structure (SMILES) | outcome | AC50
1 | Cc1cccc(OP(=O)(Oc2cccc(C)c2)Oc2cccc(C)c2)c1 | inactive | 
2 | Cc1ccccc1OP(=O)(Oc1ccccc1)Oc1ccccc1 | inactive | 
3 | Cc1ccc(CCl)cc1 | inactive | 
4 | Nc1ccc(N)cc1 | inactive | 
5 | CN(C1CCCCC1)C1CCCCC1 | inactive | 
6 | N#Cc1ccccc1Cl | inactive | 
7 | C=C(C)C(=O)OCCCCOC(=O)C(=C)C | inactive | 
8 | CN(N=O)c1ccc([N+](=O)[O-])cc1 | inactive | 
9 | CN(CCCC(O)c1cccnc1)N=O (centres undefined) | inactive | 
10 | O=C/C(Cl)=C(/Cl)C(=O)O | inactive | 
11 | CCCCC(CC)COC(=O)Cl (centres undefined) | inactive | 
12 | c1ccc2sc(SNC3CCCCC3)nc2c1 | inactive | 
13 | CCOC(=O)Cc1ccccc1 | inactive | 
14 | NNCCO | inactive | 
15 | Brc1c(Br)c(Br)c(Oc2c(Br)c(Br)c(Br)c(Br)c2Br)c(Br)c1Br | inactive | 
16 | CC(C)N(C(=O)CCl)c1ccccc1 |  | 31.2 µM (active)
17 | NC(=O)c1ccc(N)nc1 | inactive | 
18 | Fc1cccc(Cl)c1CCl | inactive | 
19 | CC[N+](CC)(CC)CC | inactive | 
20 | CCCSP(=S)(OCC)Oc1ccc(Cl)cc1Cl (centres undefined) | inactive | 
21 | C=CCOC(N)=O | inactive | 
22 | CC1(C)COP(Oc2ccccc2)OC1 | inactive | 
23 | CCOCn1c(-c2ccc(Cl)cc2)c(C#N)c(Br)c1C(F)(F)F | inactive | 
24 | O=C1C=CC(=O)c2ccccc21 |  | 49.2 µM (active)
25 | C[As+](C)(C)CC(=O)[O-] | inactive | 
26 | O=C(O)COc1cc(Cl)c(Cl)cc1Cl | inactive | 
27 | Cc1cc(Cl)ccc1N | inactive | 
28 | COc1ccc([N+](=O)[O-])cc1O | inactive | 
29 | CC(C)(c1ccc(O)c(-c2ccccc2)c1)c1ccc(O)c(-c2ccccc2)c1 |  | 22.2 µM (active)
